Results filed as inconclusive are left out. A number with no mark means an inactive call. The source made the active and inactive calls. Calls come from the whole dose curve.

The assay is described as follows: Confirmatory qHTS for Vero E6 cytotoxicity: counterscreen for inhibitors of SARS-S pseudo-typed particle cell entry. To be noted: cell viability; series mostly up to 57.1 µM; activity change, negative = cytotoxicity: at the top concentration.
Consider `CCn1cc(C(=O)O)c(=O)c2cc(F)c(N3CCNC(C)C3)c(F)c21` (stereo not drawn), for which the “activity change, negative = cytotoxicity” value was -17.7%.

As to `CNCCCC12CCC(c3ccccc31)c1ccccc12`, the “activity change, negative = cytotoxicity” value was -14.6%. On to `CN1CCC[C@@H]1CCO[C@](C)(c1ccccc1)c1ccc(Cl)cc1`, for which the “activity change, negative = cytotoxicity” value was -11.2%. Consider `CC(C)OC(=O)OCOP(=O)(CO[C@H](C)Cn1cnc2c(N)ncnc21)OCOC(=O)OC(C)C`, for which the “activity change, negative = cytotoxicity” value was -16.5%.

`CC[C@H](C)C(=O)O[C@H]1C[C@@H](C)C=C2C=C[C@H](C)[C@H](CC[C@@H]3C[C@@H](O)CC(=O)O3)[C@H]21`: the Potency is 9.61 µM (active). Regarding `CCCN1C[C@H](C)[C@@H](O)[C@](C)(O)[C@@H](CC)OC(=O)[C@H](C)[C@@H](O[C@H]2C[C@@](C)(OC)[C@@H](O)[C@H](C)O2)C(C)[C@@H](O[C@@H]2O[C@H](C)C[C@H](N(C)C)[C@H]2O)[C@](C)(O)C[C@H]1C` (stereo partly drawn), the “activity change, negative = cytotoxicity” value is -15.3%. Still for that read-out and setting: to `CCc1c2c(nc3ccc(OC(=O)N4CCC(N5CCCCC5)CC4)cc13)-c1cc3c(c(=O)n1C2)COC(=O)[C@]3(O)CC` belongs 0%.

Turning to `CCOc1ccc(Cc2nccc3cc(OCC)c(OCC)cc23)cc1OCC`, the Potency was 27.1 µM (active). Same read-out and setting: to `COc1cccc2c1C(=O)c1c(O)c3c(c(O)c1C2=O)C[C@@](O)(C(C)=O)C[C@@H]3O[C@H]1C[C@H](N)[C@H](O)[C@H](C)O1` belongs 13.6 µM (active). Turning to `COc1cc2c(cc1Cc1cccc(Cl)c1F)c(=O)c(C(=O)O)cn2[C@H](CO)C(C)C`, the “activity change, negative = cytotoxicity” value was 0%. `CCCCCCNC(=O)n1cc(F)c(=O)[nH]c1=O`: the “activity change, negative = cytotoxicity” value is 0%. On the same count and under the same terms, to `CC(C)(C)C(=O)OCOP(=O)(COCCn1cnc2c(N)ncnc21)OCOC(=O)C(C)(C)C` belongs -6.28%; to `C=CC1(C)CC(=O)C2(O)C(C)(O1)C(OC(C)=O)C(OC(=O)CCN(C)C)C1C(C)(C)CCC(O)C12C` (stereo not drawn), -12.4%; to `CN1CCC(=C2c3ccccc3C=Cc3ccccc32)CC1`, 0%. Still for that read-out and setting: to `CCCCN=C(N)N=C(N)N` belongs 0%; to `Cc1c(N)nc(C(CC(N)=O)NCC(N)C(N)=O)nc1C(=O)NC(C(=O)NC(C)C(O)C(C)C(=O)NC(C(=O)NCCc1nc(-c2nc(C(=O)NCCCN[C@@H](C)c3ccccc3)cs2)cs1)C(C)O)C(O[C@@H]1O[C@@H](CO)[C@@H](O)[C@H](O)[C@@H]1O[C@H]1O[C@H](CO)[C@@H](O)[C@H](OC(N)=O)[C@@H]1O)c1cnc[nH]1` (stereo partly drawn), 0%.

On to `Oc1c(Cl)cc(Cl)c(Cl)c1Cc1c(O)c(Cl)cc(Cl)c1Cl`, for which the Potency was 4.82 µM (active). The same measure, in the same setting: the same measure for `COc1cc([C@@H]2c3cc4c(cc3C(O[C@@H]3O[C@@H]5CO[C@@H](c6cccs6)OC5[C@H](O)[C@H]3O)C3COC(=O)[C@@H]32)OCO4)cc(OC)c1O` (stereo partly drawn): 24.1 µM (active).
